Assay outcomes from PubChem.
KB-3-1 cytotox: kills parental KB-3-1 adenocarcinoma cells; KB-3-1 viability, CellTiter-Glo ATP luminescence, 72 h; Potency, µM (doses to about 46.1 µM), usual class: cytotoxic; hit rate 1.4% among 400,000; further: on the % scale 0 is the no-effect control and ±100 the full control effect; nearly all actives have a fitted effect of over 60% in size
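Cytotoxicity measured as CellTiter-Glo luminescence after 72 h at 37 C. Compound titrations were pinned onto drug-naive KB-3-1 parental adenocarcinoma cells grown in DMEM with 10% FBS, and normalized data fitted to concentration-response curves.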
HT1080-NT tox: kills 2HG-producing HT-1080-NT fibrosarcoma cells. AID 686970. HT-1080-NT fibrosarcoma viability, CellTiter-Glo ATP luminescence, 48 h. Potency, µM (titrated, usually from 46.1 µM), for inactives: at the top dose activity, negative = less viability, hits mostly cytotoxic. hit rate 1.6% among 360,000;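 further: NT is the 2HG producing partner of a matched IDH1 knockdown line; 0% = DMSO-treated cells and -100% = media-only wells without cells; nearly all actives have a fitted effect of over 55% in size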
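Viability of the 2HG-overproducing fibrosarcoma line after 48 hours of compound exposure at 37 degrees C was determined by luminescence with CellTiter-Glo, and concentration-effect curves were then fitted and categorized.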
MCF10A rerep: inducers of DNA re-replication in MCF 10A breast cells | MCF 10A DNA re-replication, Hoechst nuclear intensity, 48 h | Potency, µM (top dose mostly 46.1 µM), without a hit: top-dose activity, positive = re-replication, most hits filed as activators | hit rate 2.9% among 350,000 | AID 624296; further: % of control where 0% means no effect; nearly all actives have a fitted effect of over 50% in size
KB-V1 cytotox: kills drug-selected multidrug resistant KB-V1 cells. Potency, µM (highest dose often 46.1 µM), actives largely listed as cytotoxic. KB-V1 MDR cells viability, CellTiter-Glo, 72 h. hit rate 3.4% among 400,000. AID 1347076; further: on the % scale 0 is the no-effect control and ±100 the full control effect; nearly all actives have a fitted effect of over 60% in size
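Following 72 h at 37 degrees C with compound, KB-V1 cell viability was read by CellTiter-Glo luminescence, medium being phenol-red-free DMEM plus 10% FBS; concentration-response parameters came from normalized, curve-fitted qHTS data.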
HT1080 IDH1KD tx: kills HT-1080 cells with IDH1 knockdown; HT-1080 IDH1 knockdown viability, ATP luminescence, 48 h; Potency, µM (highest dose often 46.1 µM), inactives show at the top dose activity, negative = toxicity, most hits filed as cytotoxic; hit rate 2% among 360,000;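 further: 0% = DMSO wells and -100% = cell-free medium wells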
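In this qHTS, HT-1080 cells depleted of IDH1 are exposed for 48 h at 37 °C to compound titrations. Toxicity is scored from CellTiter-Glo luminescence, with DMSO as full viability and medium alone as none.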
SW480 rerep: inducers of DNA re-replication in SW480 colon cancer cells. SW480 DNA re-replication, Hoechst DNA content imaging, 48 h. Potency, µM (series often up to 46.1 µM), for inactives: top-dose re-replication activation, most hits filed as activators. hit rate 1.8% among 340,000. AID 624297; further: % of control where 0% means no effect; nearly all actives have a fitted effect of over 55% in size
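Image-based read-out: total Hoechst fluorescence of nuclei (405 nm excitation, 500-530 nm emission), with hits raising the fraction of high-intensity nuclei. SW480 colon cells incubated 48 hr with compounds at 37 C.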
The depositor's hits bear a star; i = inactive; ? = inconclusive; / = not tested or not shown. Hits are enriched below; roughly 7.9% of the tested compounds scored in any of these assays. The call rests on the fitted dose curve; in most records, active means well fitted curve in the direction sought with a large enough effect; inconclusive means small, poorly fitted or top-dose-only effect, or another doubt; inactive means no such curve, though single readings can be large; an effect the other way counts as inactive or inconclusive. Potency means the concentration at half of the fitted maximal effect.

SMILES | KB-3-1 cytotox | HT1080-NT tox | MCF10A rerep | KB-V1 cytotox | HT1080 IDH1KD tx | SW480 rerep
CCc1cccc(NC(=O)c2coc(=O)c3ccccc23)c1 | ? | / | / | i | / | /
CCCCCCCCCCCCCC[N+](C)(C)Cc1ccccc1 | 18µM* | / | 27µM* | i | / | 27µM*
O=C(NCCC1CCCCN1S(=O)(=O)c1ccc(Cl)cc1)C(=O)NCc1ccncc1 (stereo not given) | i | 3% | -39% | i | 4% | 3%
O=C(NCC1CCCO1)C(=Cc1cccc([N+](=O)[O-])c1)C(=O)NCC1CCCO1 (stereo not given) | ? | 16µM* | ? | i | ? | ?
CC1=NN(C(=O)c2ccc(Cn3cc(Br)c([N+](=O)[O-])n3)o2)C(O)(C(F)(F)F)C1 (stereo not given) | i | -25% | -2% | i | -13% | 10µM*
Cc1ccc(C(=O)N(CC(=O)NC2CCCC2)Cc2cccs2)s1 | i | 9% | 0% | 5.8µM* | 11% | -5%
OC(Cc1cccnc1)(c1ccccc1)c1ccccc1 | ? | 7% | 0% | 18µM* | 7% | 1%
CN(C)CCCNC(=S)Nc1ccc(Oc2ccccc2)cc1 | i | -28% | 9% | i | -9% | 1%
COc1ccc(OCCN2CCN(S(=O)(=O)c3ccccc3C(F)(F)F)CC2)cc1 | ? | -10% | 0% | 2.3µM* | -11% | -5%
COc1ccc(NC(=O)C2(C)CCN2Cc2cccc(OC)c2OC)cc1OC (stereo not given) | ? | 5% | / | 8.2µM* | -1% | /
COc1cc(C(=O)NC(C)C2CC3CCC2C3)ccc1OC(F)F (stereo not given) | i | 0% | 14% | 21µM* | -12% | 7%
O=C(c1cc(-c2cccnc2)nc2ccccc12)N1CCN(S(=O)(=O)c2ccc(Cl)s2)CC1 | i | -14% | 12% | 9.2µM* | 0% | 2%
CCOC(=O)c1c(NC(C)=O)sc2c1CCC(C=O)=C2Sc1ccccc1 | i | 14µM* | -5% | ? | 7.1µM* | 2%
Cn1c(Sc2ccc(Br)cc2)c(C=O)c2ccccc21 | ? | ? | ? | ? | 26µM* | ?
C1CCN(Cc2nnnn2C2CCCC2)CC1 | i | 2% | -10% | i | 13% | -4%
Cc1ccc(Cn2c(=N)c(C(=O)NC3CCCC3)cc3c(=O)n4ccccc4nc32)cc1 | i | 12% | ? | i | 20% | 1.6µM*
O=C(N/N=C/c1c(O)n(-c2ccccc2Cl)c(=O)c2ccccc12)C1COc2ccccc2O1 (stereo not given) | ? | ? | 21µM* | ? | ? | ?
CC(=O)c1ccc(N2CCN(S(=O)(=O)c3ccc(-c4cnc(C5CC5)o4)cc3)CC2)cc1 | i | 15µM* | 23% | ? | 21µM* | 0%
O=C(NCc1ccccc1)NC1COc2ccccc2C1 (stereo not given) | i | / | / | i | / | /
Cc1ccc(NC(=O)Cn2c(-c3ccc(F)cc3)cnc2SCC(=O)Nc2c(C)cccc2C)cc1 | i | -29% | 4.6µM* | i | ? | ?
CC1C/C(=C/c2cccs2)C(=O)/C(=C/c2cccs2)C1 (stereo not given) | i | -7% | 2% | ? | -6% | ?
O=C(Nc1c(C(=O)Nc2cccc(F)c2)oc2ccccc12)c1cc2ccccc2o1 | i | / | / | i | / | /
Cc1cc(NC(=O)c2cc(-c3ccc(Cl)cc3)on2)n(-c2ccccc2)n1 | i | / | / | i | / | /
CCCC(=O)NC(=S)Nc1cccc(Cl)c1N1CCCC1 | i | ? | 18µM* | i | ? | ?
O=C(CCC(=O)N1CCN(S(=O)(=O)c2ccc(Cl)cc2)CC1)Nc1ccc2ccccc2c1 | i | -16% | 8% | i | -10% | 8%
SMILES | KB-3-1 cytotox | HT1080-NT tox | MCF10A rerep | KB-V1 cytotox | HT1080 IDH1KD tx | SW480 rerep
COc1ccc(Cc2c(-c3cccc(Cl)c3)nc3c(C)cc(Br)cn23)c(C)c1 | ? | 21µM* | / | i | 23µM* | /
O=c1[nH]nc(SCCS(=O)(=O)c2ccc(F)cc2)n1-c1ccccc1 | i | ? | 23µM* | i | ? | 16%
COc1ccc2nc3cc(Cl)ccc3c(C#N)c2c1 | i | 8% | 25% | i | 9% | 21µM*
C/C(=N/Nc1nc(C)cc(-c2ccccc2)n1)c1ccco1 | i | -6% | 0% | 16µM* | ? | 12%
O=C1C=CC(c2c[nH]c3ccccc23)CC1 (stereo not given) | ? | ? | / | i | ? | /
O=C(Oc1ccccc1/C=C\C(=O)c1cc2ccccc2o1)c1ccccc1 | i | ? | ? | i | ? | ?
CCS(=O)(=O)N1CCc2cc(C(=O)NCc3ccc(Cl)cc3)ccc21 | i | / | / | i | / | /
COc1ccc(N2CCN(C(CNC(=O)c3ccc(C)cc3)c3ccc4c(c3)OCO4)CC2)cc1 (stereo not given) | ? | / | / | i | / | /
O=C(CCc1ccccc1)Nc1cccc([S+](=O)([O-])Nc2ccccc2F)c1 | i | / | / | i | / | /
CCCc1cc(=O)n2[nH]cc(-c3ccc(Cl)cc3)c2n1 | 16µM* | ? | ? | 7.3µM* | ? | 18µM*
CC[C@@H]1C(c2ccc(F)cc2)=NN(c2ccc(Br)cc2)[C@H]1C(=O)N1CCOC1=O | i | -16% | 16µM* | i | -23% | 0.58µM*
CCN1CCN(c2csc3ccc(Br)cc3c2=O)CC1 | i | / | / | ? | / | /
Cc1ccc(C)c(N2CCN(C(=O)c3cc4c(=O)oc5ccccc5c4s3)CC2)c1 | i | / | / | i | / | /
CCOC(=O)c1[nH]c(C)c(CCC(=O)NCc2cccc(C)c2)c1C | i | / | / | i | / | /
Fc1ccc(N/N=C/c2ccncc2)c(F)c1 | i | -20% | 2% | ? | 27% | -7%
Cc1noc(C)c1NC(=O)N(C)C[C@@H]1OCc2cnnn2CCCC(=O)N([C@@H](C)CO)C[C@@H]1C | i | 0% | / | i | -2% | /
CCOC(=O)C1=C(CN(CC)Cc2ccccc2)NC(=O)NC1c1ccc(Cl)cc1 (stereo not given) | i | / | / | i | / | /
CC(C)Cc1nn2cc(-c3cccc(Br)c3)nc2s1 | i | / | / | i | / | /
Cc1cccc(C(=O)OCC(=O)N2c3ccccc3CC2C)c1C (stereo not given) | i | -12% | / | i | -17% | /
